Common to all, as to assay: NCI-60 one-dose screen, 48 h (100 = growth as untreated, 0 = no growth, -100 = all killed)
Details in all cases: 10 µM unless noted

The test system of test [1] is NCI-H23 lung.
The subject of test [2] is NCI-H226 lung.
Test [3] relates to NCI-H322M lung.
Test [4] has as its system HOP-62 NSCLC.
In test [5] the test system is NCI-H460 lung.
In test [6] the test system is NCI-H522 lung.
The test system of test [7] is 786-0 renal.
Test [8] has as its system COLO 205 colon.
The subject of test [9] is DU-145 prostate.
The subject of test [10] is K-562 leukemia.
In test [11] the test system is MALME-3M melanoma.
For test [12], the system named is MDA-MB-231 breast.
Test [13] relates to RXF 393 renal.
Test [14] relates to SF-268 CNS.
For test [15], the system named is SF-295 CNS.
The subject of test [16] is SF-539 CNS.
Test [17] relates to UACC-257 melanoma.
The subject of test [18] is M14 melanoma.
The subject of test [19] is HCT-15 colon.
The subject of test [20] is A549/ATCC NSCLC.

The structures appear in SMILES notation. Compounds without any hit were thinned out: in the full panel of roughly 83,000, 20% have a hit.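 Single-dose data. Exposure time 48 hours. Values below 10 considered active.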 Values without a mark were called inactive. Calls of active or inactive are those of the source.

We go through 11 compounds from PubChem BioAssay (NCI).

`O=C1NC(=O)/C(=C\c2ccccc2)C2=C1CCCC2`: the growth in test [1] was -44.7% (active); in test [2], 92.3%; in test [3], 107%; in test [4] it was 119%; in test [5], 85.5%; in [6], -87.4% (active). Besides, the growth was 61.7% in test [7]; -63.2% (active) in test [8]; 25.7% in test [9]; -37.8% (active) in test [10]; 50.6% in test [11]; 92.1% in test [12]. The growth is 13.3% in test [13]; 39.4% in test [14]; 88.2% in test [15]; 27.4% in test [16]; -64.6% (active) in [17]; 36.4% in [18]. The growth in test [19] is 20.9%.

As for `Cc1ccc(NC(=O)CSc2nnc3n(Cc4ccccc4)c(=O)c4c(C)c(C(N)=O)sc4n23)cc1`, the growth is 78.4% in test [1]; 28.9% in [2]; 46.2% in test [3]; -7.47% (active) in test [4]; -40.9% (active) in test [5]; 31.5% in [6]. The growth in test [20] is 77.7%; in test [7], 16.9%; in test [9], 39%; in test [11] it was 11.4%; in test [12] it was -6.14% (active); in [13] it was 79.9%. Moreover, the growth is 55.8% in [14]; 53% in [15]; 56.4% in [17]; 60.5% in [18]; 84.4% in test [19].

`O=NC1CC=CCC1c1ccccc1` (configuration not stated): the growth is 106% in test [1]; 105% in [2]; 118% in test [3]; 98.7% in test [4]; 112% in test [5]; 109% in [6]. Besides, the growth in [7] is 106%; in test [8], 117%; in test [9], 124%; in test [10] it was 105%; in test [11] it was 114%; in [12], 101%. For the same compound, the growth in [13] is 116%; in test [14], 104%; in test [15], 122%; in test [16], 98.5%; in test [17], 105%; in [18], 105%.

`O=C(CCc1nnc2sc(-c3ccc(Cl)cc3Cl)nn12)c1nc2ccccc2[nH]1`: the growth was -35.1% (active) in [1]; -78.4% (active) in [2]; -54.7% (active) in [3]; -56.9% (active) in test [4]; -57.8% (active) in test [5]; -74.7% (active) in test [6]. Also, the growth is -46.1% (active) in test [20]; -94.7% (active) in test [7]; -26.5% (active) in [11]; -54.2% (active) in test [12]; -92.9% (active) in test [13]; 15.2% in test [14]. Besides, the growth in [15] was -37.4% (active); in [16] it was -19% (active); in test [17], -69.9% (active); in [18], -47.5% (active); in test [19], -31.8% (active).

For `N#CCCCCCn1c2ccccc2c2c3c(c4c5ccccc5[nH]c4c21)C(=O)N(O)C3=O`, the growth in test [1] is -5.54% (active); in [2] it was 43.3%; in test [3] it was 19.9%; in test [4] it was 18.4%; in [5] it was -7.73% (active); in [6] it was -53.9% (active). Besides, the growth in [20] is 25%; in test [8], 26.7%; in test [9] it was 18.5%; in test [10] it was 6.27% (active); in test [11], -34.6% (active); in [12] it was 16.1%. Moreover, the growth in test [13] is -30.7% (active); in test [14], 11.3%; in [15], -17.2% (active); in test [16], -95.4% (active); in test [17], 20.5%; in test [18] it was 11.9%. Further, the growth in [19] is 15.9%.

With `COc1ccc(-n2nc3c(c2-c2ccc(OC)c(OC)c2)-c2oncc2CC3)cc1`, the growth is 93.3% in test [1]; 106% in [2]; 97.7% in [3]; 94.1% in [4]; 90.3% in test [5]; 18.1% in test [6]. Besides, the growth was 82.5% in test [20]; 78% in test [7]; 100% in [11]; 80% in [12]; 83.8% in test [13]; 84% in test [14]. For the same compound, the growth is 84% in test [15]; 114% in test [16]; 110% in test [17]; 93.6% in test [18]; 55.9% in test [19].

Regarding `CC(=O)c1ccc2c3c(n(C)c2c1)CCCC3`, the growth in test [1] was 104%; in test [2], 33%; in [3], 117%; in test [4], 101%; in test [5], 84.9%; in [6], 95.2%. Also, the growth in [20] was 106%; in [7] it was 92.7%; in test [9], 98.3%; in test [11] it was 118%; in test [12] it was 101%; in [13], 112%. The growth in test [14] was 101%; in [15], 97.7%; in test [16] it was 98%; in [17], 116%; in test [18] it was 108%; in test [19] it was 105%.

With `CCN(CC)c1ccc(CN(CC(=O)c2ccc(Cl)c(Cl)c2)Cc2ccccc2)cc1`, the growth in [1] is 97.6%; in test [2], 90.9%; in test [3] it was 110%; in [4] it was 96.9%; in test [5] it was 101%; in test [6], 106%. In addition, the growth in test [20] was 107%; in [8] it was 104%; in test [9] it was 104%; in test [10] it was 103%; in [11] it was 108%; in [12], 99.9%. For the same compound, the growth in test [13] was 89.9%; in [14], 102%; in test [15], 107%; in test [16] it was 108%; in test [17], 112%; in [18] it was 103%. In addition, the growth in test [19] is 99.8%.

`CSc1nc2c(c(=O)n1C)C(c1ccccc1)C1=C(N2)/C(=C/c2ccccc2)CCC1` (configuration not stated): the growth in test [1] is 54.8%; in test [2], 74.1%; in test [3], 86%; in [4] it was 94.3%; in [5], 54.3%; in [6], 24.5%. The growth in test [20] is 86.2%; in test [7] it was 54.6%; in test [9], 72.2%; in [11], 70.4%; in test [12], 53.5%; in [13] it was 36.9%. The growth in test [14] is 62.6%; in test [15], 7.45% (active); in test [16] it was 63.4%; in [17] it was 52.2%; in test [18] it was 65.9%; in [19] it was 58.9%.

For the compound `O=C(Nc1ccccc1Cl)c1cnc2ccc(C3CCNCC3)cn12`, the growth was 95% in test [1]; 65% in test [2]; 23.1% in test [3]; 58.3% in test [4]; 86.4% in test [5]; 2.54% (active) in [6]. Besides, the growth in test [20] was 66.7%; in [7] it was 52.8%; in test [9] it was 56.7%; in [11], 96.2%; in test [12], 61.3%; in [13] it was 36.5%. In addition, the growth in test [14] is 60.7%; in test [15], 70.7%; in [16] it was 47%; in test [17], 82.5%; in test [18], 72.7%; in [19] it was 46.6%.

On to `O=C(CCc1nnc2sc(Cc3ccccc3Cl)nn12)c1nc2ccccc2[nH]1`, for which the growth in [1] was 90.4%; in test [2], 89.3%; in test [3], 85.2%; in test [4], 92.1%; in test [5] it was 99.5%; in test [6] it was 96.6%. Also, the growth in [20] was 100%; in test [7] it was 85.8%; in test [11], 112%; in test [12] it was 76.5%; in test [13], 90.9%; in test [14], 84.9%. The growth in test [15] is 103%; in test [16] it was 107%; in [17], 102%; in test [18] it was 99.2%; in test [19], 92.3%.
